Reference: PubChem BioAssay (NCI)
The panel holds about 83,000 compounds, 20% with a hit somewhere; the sample as a whole holds those more often.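 Values shown are percent growth following 48 h exposure of cells in 96-well plates to a single concentration of compound; below 10 was considered active.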 Unmarked numbers belong to inactive results. The source made the active and inactive calls.

Legend:
Assay in all cases: NCI-60 one-dose screen, 48 h (100 = growth as untreated, 0 = no growth, -100 = all killed)
Details in all cases: 10 µM
HCT-15 colon = tested on: HCT-15 colon
HT29 colon = tested on: HT29 colon
SNB-75 CNS = tested on: SNB-75 CNS
SNB-19 CNS = tested on: SNB-19 CNS
U251 CNS = tested on: U251 CNS
PC-3 prostate = tested on: PC-3 prostate
SK-MEL-5 melanoma = tested on: SK-MEL-5 melanoma
UACC-62 melanoma = tested on: UACC-62 melanoma
LOX IMVI melanoma = tested on: LOX IMVI melanoma
SK-MEL-28 melanoma = tested on: SK-MEL-28 melanoma
EKVX NSCLC = tested on: EKVX NSCLC
SN12C renal = tested on: SN12C renal
UO-31 renal = tested on: UO-31 renal
TK-10 renal = tested on: TK-10 renal
ACHN renal = tested on: ACHN renal
CAKI-1 renal = tested on: CAKI-1 renal
A498 renal = tested on: A498 renal
CCRF-CEM leukemia = tested on: CCRF-CEM leukemia
MOLT-4 leukemia = tested on: MOLT-4 leukemia
SK-MEL-2 melanoma = tested on: SK-MEL-2 melanoma

SMILES	growth (HCT-15 colon)	growth (HT29 colon)	growth (SNB-75 CNS)	growth (SNB-19 CNS)	growth (U251 CNS)	growth (PC-3 prostate)	growth (SK-MEL-5 melanoma)	growth (UACC-62 melanoma)	growth (LOX IMVI melanoma)	growth (SK-MEL-28 melanoma)	growth (EKVX NSCLC)	growth (SN12C renal)	growth (UO-31 renal)	growth (TK-10 renal)	growth (ACHN renal)	growth (CAKI-1 renal)	growth (A498 renal)	growth (CCRF-CEM leukemia)	growth (MOLT-4 leukemia)	growth (SK-MEL-2 melanoma) [%]
C/C(=N\NC(N)=S)c1ccc(Nc2nc(SC(C)C)nc(-c3ccccc3)c2C#N)cc1	77.1%	57.9%	104%	63.5%	32%	59.2%	75.5%	48.1%	29.8%	80.9%	75.9%	63.5%	77.5%	98.1%	58.3%	74.6%	123%	76.3%	77.5%	–
CCCCCCCCCCCCCCCCCCCC(=O)NCCc1c[nH]c2ccc(OC(=O)CCCC(=O)OCCOOCCOOCCOOCCOOCCOOCCOOCCOOCCOOCCOOCCOOCCOOCCOC)cc12	56%	63.4%	110%	69.1%	-31.3% (active)	22%	99.6%	67.1%	27.2%	88%	83.1%	17.4%	45.4%	120%	59.9%	73.7%	116%	–	-4.66% (active)	–
COc1cccc(/C=C2\N=C(C)N(CCc3ccc(S(N)(=O)=O)cc3)C2=O)c1	105%	108%	98%	95.1%	99.9%	98.4%	102%	94%	97.4%	105%	95.6%	–	90.9%	97.6%	107%	78.8%	101%	96.4%	97.8%	–
CCOP(=O)(OCC)O[C@H]1CC[C@]2(C)[C@H]3CC[C@@H]4[C@@H]([C@](C)(O)CCC=C(C)C)CC[C@@]4(C)[C@]3(C)CC[C@H]2C1(C)C	10.7%	-50.2% (active)	51.4%	45.4%	12.8%	19.8%	-84.2% (active)	43.5%	-100% (active)	48.8%	28.2%	-51.7% (active)	24.8%	36.6%	28%	25.2%	52.5%	-21.2% (active)	-15.5% (active)	–
CC1(C)CC[C@]2(C(=O)NCCCNCCCCNCCCN)CC[C@]3(C)C(=CC[C@@H]4[C@@]5(C)Cc6c([nH]c7ccccc67)C(C)(C)[C@@H]5CC[C@]43C)[C@H]2C1	85%	92.4%	101%	57.9%	89.5%	65.8%	81.5%	116%	–	102%	90.7%	91.4%	71%	96.9%	93.9%	78%	147%	64.4%	–	101
Cc1ccc(F)cc1N/C=c1\s/c(=C(\C#N)C(=O)Nc2ccccc2)n(-c2ccccc2)c1=O	64.9%	72.9%	3.2% (active)	36.2%	74.2%	74.5%	71.8%	98.2%	–	95.7%	86.7%	46.9%	45.5%	84.4%	-20.1% (active)	19.8%	-16.7% (active)	84.7%	90.3%	94.7
COc1cccc(-c2ccnc(/N=C(\N)Nc3ccc(S(=O)(=O)Nc4nc(C)cc(C)n4)cc3)n2)c1	104%	106%	77.5%	101%	101%	91.2%	99.6%	102%	85.8%	112%	92.7%	100%	64.1%	111%	97.3%	80.4%	114%	98.5%	101%	–
CN1C(=O)N(C)C2SC(N/N=C/c3ccccc3F)=NC21 (centres undefined)	28.2%	28.2%	91.1%	63.4%	51.2%	81.5%	57.9%	26.8%	50.2%	69.2%	86.4%	71.3%	60.6%	83.6%	85.5%	67.4%	82.4%	–	44.5%	–
Nc1nnc(-c2c[nH]c3ncccc23)c(-c2c[nH]c3ccc(Br)cc23)n1	56.5%	45.1%	28.2%	40.8%	37.5%	56.9%	-33.5% (active)	33.8%	–	54%	53.1%	45.2%	35.6%	44.9%	35.1%	23.1%	48.4%	39.8%	12.7%	23.7
Cc1cc(C)cc(Oc2cccc(-c3c(C)nnn3C3CCN(CCN(C)C)CC3)n2)c1	7.96% (active)	11%	16.7%	47.7%	36.5%	37.7%	-53.4% (active)	18.2%	2.35% (active)	19%	39.7%	41.4%	15.8%	21.1%	26.2%	7.83% (active)	56.4%	16.7%	30.8%	–
CC(C)C1=C[C@@]23CC[C@@H]4[C@](C)(CCC[C@]4(C)C(=O)NCc4ccccc4)[C@H]2C[C@@H]1[C@H]1C(=O)CCC(=O)[C@H]13	56%	81.7%	80.8%	83.2%	67%	36.9%	69.3%	59.6%	27%	68.6%	49.8%	83.4%	48.1%	96.9%	70.7%	88.7%	97.8%	9.73% (active)	16.2%	–
Cc1cccc(-c2nc(Nc3ccccc3C(=O)O)c3ccccc3n2)c1	14.3%	39.7%	55.3%	21.2%	26.6%	29.5%	6.01% (active)	28%	–	50%	21%	40.7%	31%	85.8%	36.4%	52.4%	47.6%	17.8%	34.3%	66
COc1cc(NC(=O)CSc2nnc(-c3ccc4nc(-c5ccc(Cl)cc5)[nH]c4c3)o2)cc(OC)c1OC	43.3%	61.7%	93.7%	86%	77%	46.9%	50.5%	37.8%	51.9%	70.5%	93.1%	–	63.8%	–	66.1%	67.8%	121%	26.7%	25.1%	–
O=C(CSc1nnc(-c2ccc3nc(-c4ccccc4)[nH]c3c2)o1)Nc1ccc(Cl)cc1	15.7%	17.4%	66.1%	63.9%	48.9%	43.3%	15.3%	34.3%	–	41.8%	48.6%	46.1%	40.1%	55%	29.5%	30.5%	101%	13.7%	7.63% (active)	45
CC(=O)Nc1ccc(-n2cnc3cc(-c4ccc(O)cc4)ccc32)cc1C	49.2%	61.6%	58.4%	58.4%	47.7%	58.5%	46.4%	42.9%	–	51.8%	61.6%	40.4%	35.5%	73.9%	43.1%	44.2%	92.1%	65.1%	64.7%	19.9
COC1=C[C@]23CCC(=O)N2CCc2cc4c(cc2[C@@H]3[C@@H]1OC(=O)CCCC(C)C)OCO4	23.1%	32.2%	120%	28%	43.3%	42.5%	25.9%	61%	7.89% (active)	64.4%	80.4%	104%	36.3%	66.1%	32.1%	48%	25%	–	9.63% (active)	–
CN(C(=O)c1ccc(C(F)(F)F)cc1C(F)(F)F)c1sc2c(c1C#N)CCC(=O)C2	10.4%	106%	105%	88.7%	-11.7% (active)	0.435% (active)	25.9%	55.7%	29.2%	106%	73.7%	–	62.4%	94.2%	82.7%	61.3%	125%	-0.48% (active)	36.4%	–
O=C(c1ccc(Cl)cc1)C1[C@H](c2ccc(Br)cc2)[C@@H](c2ccccc2)NC12C(=O)Nc1ccccc12 (some centres undefined)	-2.63% (active)	-52.2% (active)	15%	15.9%	-6.22% (active)	5.16% (active)	-23.2% (active)	-60.6% (active)	-100% (active)	-32.7% (active)	4.42% (active)	-78.1% (active)	2.46% (active)	–	-5.73% (active)	0.681% (active)	-23.5% (active)	-0.656% (active)	-22.7% (active)	–
CS(=O)(=O)Nc1ccc(-c2ccc3c(c2)ncn3-c2ccc(NC(=O)Nc3ccc(Cl)c(C(F)(F)F)c3)cc2)cc1	-91.3% (active)	-84.1% (active)	-42% (active)	-89.3% (active)	-87.4% (active)	-57.5% (active)	-97.7% (active)	-85.8% (active)	-97% (active)	-78.1% (active)	-60.3% (active)	-68.7% (active)	-65.1% (active)	-6.45% (active)	-63.7% (active)	-55.2% (active)	-85.9% (active)	-31.7% (active)	-36.8% (active)	–
CO[C@@H]1CSS[C@H]1Cn1nc(-c2ccc(Oc3ccccc3)cc2)c2c(N)ncnc21	66.9%	51.1%	113%	71.8%	60%	51.7%	25.7%	-11.1% (active)	53.7%	-0.701% (active)	42.8%	73.9%	27.2%	45.5%	68.2%	47.6%	67%	10.7%	14%	–
CC(C)c1ccc(C(=O)Nc2sc3c(c2C(N)=O)CCC(=O)C3=O)cc1	71.5%	110%	98.2%	97.4%	92.6%	82.8%	99.1%	94.3%	82.7%	110%	87.9%	94.7%	59.7%	125%	93.6%	91.9%	130%	–	72.4%	–
Cc1ccc(CSc2nc(Cl)c(C#N)c(-c3ccc(F)cc3)n2)cc1	54.4%	38.4%	126%	89.3%	68.8%	42.6%	77.6%	77.2%	85.8%	93.9%	79.6%	–	67.9%	91.7%	85.4%	67.1%	91.6%	67.7%	61.9%	–
CC(=O)C1=C(C)NC(SCC(=O)Nc2ccc(S(=O)(=O)Nc3cc(C)on3)cc2)=NC1c1ccccc1 (centres undefined)	96.3%	110%	102%	102%	103%	109%	101%	97.1%	92.8%	110%	101%	111%	89.2%	–	106%	99.8%	–	98%	109%	–
